# A number with no mark means an inactive call.
# System: Pectobacterium parmentieri SCC3193
# Assay: DuctApe activity index (growth/respiration on compound as sole nutrient source, blank-subtracted) (activity index (0-3)); higher = stronger utilization of the compound, active = 3 or more
# Conditions: nutrient role (plate category): carbon
# Description: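 Biolog Phenotype Microarray plates PM1, PM2A (carbon), PM3 (nitrogen) and PM4 (phosphorus/sulfur) inoculated with P. parmentieri SCC3193 in M9-C minimal salts medium with Biolog dye A, and read in the OmniLog for 46 h. Each well was tested in triplicate and the experiment was run twice. DuctApe computed a blank-subtracted activity index (AV, 0-3) from the mean curves; growth is positive at AV >= 3 and negative at AV <= 2.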
row,SMILES,DuctApe activity index
1,OCC1OC(OC2C(CO)OC(O)C(O)C2O)C(O)C(O)C1O [D-Cellobiose],3 (active)
2,"CC(O)CO (stereo not drawn) [1,2-Propanediol]",0
3,OC[C@@H](O)[C@@H](O)[C@H](O)[C@H](O)CO [D-Mannitol],3 (active)
4,O=C(O)C[C@@H](O)C(=O)O [D-Malic acid],0
5,OC[C@H]1OC(O[C@H]2[C@H](O)[C@@H](CO)OC(O[C@H]3[C@H](O)[C@@H](CO)OC(O)[C@@H]3O)[C@@H]2O)[C@H](O)[C@@H](O)[C@@H]1O (stereo partly drawn) [Laminarin],0
6,OC1OC[C@@H](O)[C@@H](O)[C@@H]1O (stereo partly drawn) [D-Arabinose],1
7,CC[C@H](O)C(=O)O [a-Hydroxybutyric acid],0
8,O=C1O[C@@H]([C@H](O)CO)[C@H](O)[C@H]1O [D-Galactonic acid-g-Lactone],3 (active)
9,C[C@@H]1OC(O)[C@H](O)[C@H](O)[C@H]1O (stereo partly drawn) [L-Rhamnose],3 (active)
10,OC[C@@H](O)[C@@H](O[C@H]1O[C@H](CO)[C@@H](O)[C@H](O)[C@H]1O)[C@H](O)[C@@H](O)CO [Maltitol],0
11,COC(=O)[C@@H](C)O [D-Lactic acid Methyl Ester],1
12,O=C(O)[C@H]1OC(O)[C@H](O)[C@@H](O)[C@H]1O (stereo partly drawn) [D-Galacturonic acid],3 (active)
13,OC[C@H]1O[C@H](OC[C@H]2O[C@H](O[C@]3(CO)O[C@H](CO)[C@@H](O)[C@@H]3O)[C@H](O)[C@@H](O)[C@@H]2O)[C@H](O)[C@@H](O)[C@H]1O [D-Raffinose],3 (active)
14,OC1OC[C@@H](O)[C@H](O)[C@H]1O (stereo partly drawn) [D-Xylose],3 (active)
15,OC[C@H]1O[C@@H]2O[C@H]3[C@H](O)[C@@H](O)[C@@H](O[C@H]4[C@H](O)[C@@H](O)[C@@H](O[C@H]5[C@H](O)[C@@H](O)[C@@H](O[C@H]6[C@H](O)[C@@H](O)[C@@H](O[C@H]7[C@H](O)[C@@H](O)[C@@H](O[C@H]8[C@H](O)[C@@H](O)[C@@H](O[C@H]1[C@H](O)[C@H]2O)O[C@@H]8CO)O[C@@H]7CO)O[C@@H]6CO)O[C@@H]5CO)O[C@@H]4CO)O[C@@H]3CO [b-Cyclodextrin],0
16,O=CC(=O)O [Glyoxylic acid],0

# Same assay, conditions: nutrient role (plate category): nitrogen
row,SMILES,DuctApe activity index
1,N [Ammonia],0
2,N[C@@H](Cc1c[nH]c2ccccc12)C(=O)O [L-Tryptophan],1
3,C[C@H](N)C(=O)N[C@@H](CCC(=O)O)C(=O)O,1
4,NCCN [Ethylenediamine],0
5,CC(O)C(N)=O (racemic) [DL-Lactamide],0
6,NC(=O)C[C@@H](N)C(=O)O [D-Asparagine],1
7,O=c1[nH]c(=O)c2nc[nH]c2[nH]1 [Xanthine],3 (active)
8,NC(=O)NCCC[C@H](N)C(=O)O [L-Citrulline],0
9,CCC(N)C(=O)O (racemic) [DL-a-Amino-N-Butyric acid],1

# Same assay, conditions: nutrient role (plate category): phosphate & sulphur
row,SMILES,DuctApe activity index
1,CCCCS(=O)(=O)O [Butane Sulfonic acid],1
2,Nc1ccn([C@@H]2O[C@H](CO)[C@@H](O)[C@H]2OP(=O)(O)O)c(=O)n1 [Cytidine 2`-Monophosphate],3 (active)
3,Nc1ncnc2c1ncn2[C@@H]1O[C@H](CO)[C@@H](O)[C@H]1OP(=O)(O)O [Adenosine 2`-Monophosphate],2
4,NC(CCSCC(N)C(=O)O)C(=O)O (stereo not drawn) [Cystathionine],1
5,O=P(O)(O)OC(CO)CO [b-Glycerol Phosphate],2
6,O=P(O)(O)O [Phosphate],1
7,"CSCCC(NC(C)=O)C(=O)O (racemic) [N-Acetyl-D,L-Methionine]",2
8,C[C@@H](OP(=O)(O)O)[C@H](N)C(=O)O [O-Phospho-L-Threonine],2
9,O=P(O)(O)O[C@H]1O[C@H](CO)[C@@H](O)[C@H](O)[C@@H]1O [D-Mannose-1-Phosphate],2
10,CS(=O)(=O)O [Methane Sulfonic acid],0
11,C=C(OP(=O)(O)O)C(=O)O [Phosphoenol Pyruvate],2
12,O=P(O)(O)OC[C@H]1OC(O)[C@@H](O)[C@@H](O)[C@@H]1O (stereo partly drawn) [D-Mannose-6-Phosphate],1
13,NC(=O)OP(=O)(O)O [Carbamyl Phosphate],1

# From the supplement of paper PMC6518042
